Bioassay records deposited in PubChem BioAssay by National Center for Advancing Translational Sciences (NCATS).
The list is not random: actives were taken first. Their share in the collection is about 1.3%.
TRPV1 agonist: agonists of human vanilloid receptor 1 (TRPV1); 0.19% of 320,000 active; TRPV1-expressing cells, Fluo-8 calcium influx, agonist mode; Q8NER1; activation, % at 8.33 µM; in the data active = activation above about 80%; inconclusive = between about 30% and that limit; note: 0% is about no effect
Target sequence (Q8NER1 whole entry, looked up): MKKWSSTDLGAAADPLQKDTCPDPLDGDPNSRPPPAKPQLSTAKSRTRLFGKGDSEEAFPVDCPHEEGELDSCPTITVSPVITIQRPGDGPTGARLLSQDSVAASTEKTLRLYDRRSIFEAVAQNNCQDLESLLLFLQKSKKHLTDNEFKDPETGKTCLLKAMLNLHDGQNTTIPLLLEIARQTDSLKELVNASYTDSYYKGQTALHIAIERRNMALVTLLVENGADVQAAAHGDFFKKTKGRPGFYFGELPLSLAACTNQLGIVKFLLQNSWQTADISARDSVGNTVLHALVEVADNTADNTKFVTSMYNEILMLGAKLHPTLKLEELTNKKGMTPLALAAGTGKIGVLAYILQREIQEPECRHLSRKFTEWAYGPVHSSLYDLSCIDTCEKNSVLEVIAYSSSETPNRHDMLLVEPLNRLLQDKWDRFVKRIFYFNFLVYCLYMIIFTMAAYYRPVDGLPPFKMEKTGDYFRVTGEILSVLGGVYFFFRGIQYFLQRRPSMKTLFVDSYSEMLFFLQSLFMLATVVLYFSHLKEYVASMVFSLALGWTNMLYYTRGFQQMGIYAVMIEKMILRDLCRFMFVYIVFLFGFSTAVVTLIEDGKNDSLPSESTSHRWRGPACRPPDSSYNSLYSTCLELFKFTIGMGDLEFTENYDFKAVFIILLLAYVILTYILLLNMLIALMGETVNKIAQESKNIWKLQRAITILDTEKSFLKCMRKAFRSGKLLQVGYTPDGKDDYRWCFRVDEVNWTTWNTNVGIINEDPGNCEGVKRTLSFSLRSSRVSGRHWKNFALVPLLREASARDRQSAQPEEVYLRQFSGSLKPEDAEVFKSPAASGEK
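Cells expressing TRPV1 were dye-loaded with Fluo-8 and read kinetically: 10 s baseline, 3 min after compound (agonist portion), then 2 min after EC20 capsaicin (allosteric enhancer portion). Calcium-bound dye fluorescence at 480/520 nm.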
KCNH2 WT inh: KCNH2 (human, wildtype) channel inhibition; U2OS, BacMam KCNH2, thallium flux FluxOr; active compounds read low; Q12809; 0.37% of 340,000 active; activity change, % at 1.84 µM; AID 720551;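 active = maximum activity change below -70%; inconclusive = maximum activity change between -70% and -50%; inactive = maximum activity change above -50%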; note: % is set by controls: 0 for no effect and ±100 for the full control effect
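U2OS cells were transduced with wild-type KCNH2 virus (2.03 x 10^8 / mL) for 4 h at room temperature, then cultured overnight at 37 C. Thallium flux was read with FluxOr dye. Rate constants were normalized to DMSO controls.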
KCNH2 3.1 block: inhibitors of human KCNH2 3.1 potassium channel isoform; U2OS KCNH2 3.1, thallium flux FluxOr; active compounds read low; activity change, % (tested at about 1.8 µM); 0.95% of 340,000 active;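 active = maximum activity change below -70%; inconclusive = maximum activity change from -70% to -50%; inactive = maximum activity change above -50%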;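 note: thallium influx rate constant from kinetic fluorescence after stimulation buffer; % is set by controls: 0 for no effect and ±100 for the full control effect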
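FluxOr-based Tl+ influx in U2OS cells transduced with KCNH2 3.1 virus; rate constants normalized to DMSO controls.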
TRPV1 PAM: potentiators of human vanilloid receptor 1 (TRPV1); Q8NER1; TRPV1-expressing cells, Fluo-8 calcium influx, capsaicin EC20 potentiation; potentiation, % at 8.33 µM; 0.02% of 320,000 active; AID 540277; in the data active = potentiation above about 80%; inconclusive = between about 30% and that limit; note: 0% is about no effect
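Fluo-8 calcium influx in TRPV1-expressing cells, kinetic read (ex 480/em 520 nm). Compound added and read 3 min for agonist activity, followed by capsaicin at EC20 final and 2 min further read for enhancement.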
* hit, by the source's call; i = inactive; ? = inconclusive; · = no result shown.

SMILES	TRPV1 agonist	KCNH2 WT inh	KCNH2 3.1 block	TRPV1 PAM
Nc1c(C(=O)c2ccccc2)sc2nsc(SCCN3CCOCC3)c12	106*	1	-6	-5
NC(=O)CSc1nc2scc(-c3ccc(Cl)cc3)c2c(=O)n1Cc1ccccc1	2	i	-5	12
COc1ccc(F)cc1S(=O)(=O)N1CCc2ccccc2C1	·	-5	0	·
Cc1cc(Nc2ccc(Cl)cc2)nc(NCc2ccccc2)n1	?	4	-78*	-21
COc1ccc(NC(=O)NCCN2CCN(c3cccc(Cl)c3)CC2)cc1	1	0	-43	-25
Cc1ccc(S(=O)(=O)NCC(=O)N(CC(=O)NCC2CCCO2)Cc2ccc(Cl)cc2)cc1 (stereo unspecified)	4	18	13	0
CC(=O)NCc1cc(-c2nn(C)c(=O)c3ccccc23)ccc1C	-3	-10	-12	-10
O=C(CCCn1c(=O)[nH]c2ccccc2c1=O)NCCSCc1ccccc1	1	7	0	-8
O=C(Nc1ccnn1C1CCN(CCCc2ccccc2)CC1)c1ccccc1Cl	7	-120*	-112*	4
Cc1ccc(OCCN2CCN(c3ncnc4sc(C)c(C)c34)CC2)cc1	1	-3	-79*	-4
O=C(CN1CCN(C/C=C/c2ccccc2)CC1)NCc1ccc(Cl)cc1	1	?	-124*	10
COc1ccc2oc(C(=O)OCC(=O)Nc3cc(S(=O)(=O)N4CCOCC4)ccc3OC)c(C)c2c1	3	0	-4	-1
Cc1sc2ncnc(Nc3ccc(O)cc3)c2c1C	·	-2	-33	·
CNC(=O)c1csc(-c2ccc(C)cc2)n1	81*	-2	10	-15
Cc1cccc(NC(=S)Nc2cccc(C)n2)n1	-1	13	-147*	25
O=C(NCCc1nc2ccccc2n1Cc1ccccc1F)c1ccc(F)cc1	?	·	·	-2
C[C@H](CO)N1C[C@H](C)[C@@H](CN(C)Cc2ccccc2)Oc2ccc(NC(=O)Cn3cnnn3)cc2C1=O	·	6	8	·
COc1ccc(OCCn2c(=N)n(CCO)c3ccccc32)cc1	3	1	-11	-3
O=C(Nc1cc(Cl)ccc1Oc1ccccc1)C1=COCCO1	-3	6	-74*	5
O=C(CCCn1c(=S)[nH]c2cc3c(cc2c1=O)OCO3)NCCc1ccc(Cl)cc1	·	6	6	·
O=C(CCNS(=O)(=O)c1ccc(Br)cc1)NCC(c1cccs1)N1CCOCC1 (stereo unspecified)	·	-5	-4	·
O=[N+]([O-])c1ccc(CN2CCN(Cc3c[nH]c4ccccc34)CC2)cc1	0	-38	-77*	-2
CCOc1ccc(NC(=O)NCCN2CCN(c3ccccc3F)CC2)cc1	9	13	-34	22
O=C(Nc1ccc(F)c(F)c1)C1CCN(S(=O)(=O)c2cccs2)CC1	?	4	-13	-16
COC1Cc2ccccc2N(C(N)=O)c2ccccc21 (stereo unspecified)	·	4	5	·
SMILES	TRPV1 agonist	KCNH2 WT inh	KCNH2 3.1 block	TRPV1 PAM
CCCCN(C(=O)COC(=O)CSc1cc(C)c2ccccc2n1)c1c(N)n(CCC)c(=O)[nH]c1=O	-3	-25	-16	17
CN1CCN(C2Cc3ccccc3Sc3ccc(Cl)cc32)CC1 (stereo unspecified)	6	11	?	2
COc1ccc(C2=NN(C(=O)CN3CCCCC3)C(c3ccc(C)cc3)C2)cc1 (stereo unspecified)	3	5	-3	-5
O=C(Nc1nc2ccccc2[nH]1)c1ccc(F)cc1	9	5	-97*	-10
Cc1noc(C)c1S(=O)(=O)N1CCN(c2ccc([N+](=O)[O-])cc2)CC1	-1	-47	-80*	1
O=C(NCc1ccco1)/C(=C/c1ccc(Cl)cc1)NC(=O)c1ccco1	1	19	-3	-12
CCCCc1nc2cc(C(=O)N3CCN(c4nc(C)cnc4C)CC3)ccc2o1	3	-5	-77*	0
CC(C)CCC1(CCNC(=O)c2cccs2)CCOC(C)(C)C1 (stereo unspecified)	83*	2	8	15
COc1ccc(NC(=O)NCCCN2CCN(c3cc(C)ccc3C)CC2)cc1	0	39	-92*	-14
CCOc1ccc(CN2CCC(n3nccc3NC(=O)CCCc3ccccc3)CC2)cc1	1	-132*	4	9
CCc1ccc(NC(=O)c2sc3nc4n(c(=O)c3c2C)CCC4)cc1	-2	8	-91*	-22
Cc1ccc(N(CC(=O)NCc2ccco2)C(=O)CCC(=O)Nc2nccs2)cc1	4	0	4	0
Cc1cc(C)cc(NC(=S)N2CCC(NC(=O)c3ccco3)CC2)c1	-2	0	0	17
O=C(NCCS(=O)(=O)c1ccc(Br)cc1)c1ccc(F)cc1	?	-251*	16	-7
COc1ccc(CNC(=O)CNC(=O)c2ccc(Br)o2)cc1OC	6	-1	-10	0
O=C(c1nc(SCc2ccc([N+](=O)[O-])cc2)n2ccccc12)C(F)(F)F	7	20	-71*	12
O=C(Cc1cccs1)Nc1nc2c(ccc3ccccc32)s1	81*	14	-1	-5
CC(C)Cc1ccc(CN2CCC(n3nccc3NC(=O)C3CCCC3)CC2)cc1	16	-73*	-103*	-9
COc1ccc(F)cc1CN1CCN(C(=O)c2ccc(S(=O)(=O)N3CCCCCC3)cc2)CC1	·	21	-4	·
CC(=O)c1cc(C)ccc1OC(=O)CCN1C(=O)C2C3c4ccccc4C(c4ccccc43)C2C1=O (stereo unspecified)	-2	-7	-87*	0
Cn1c(=O)c(C(=O)CN2CCN(S(=O)(=O)c3ccccc3)CC2)c(N)n(Cc2ccccc2)c1=O	1	1	3	1
COc1ccc(N2CC(O)(c3ccc(F)cc3)[N+]3=C2CCCC3)cc1 (stereo unspecified)	-1	4	-16	0
Fc1ccc(CNC(=S)Nc2ccc(Cl)cc2Cl)cc1	88*	-15	-9	-19
Cc1ccc(S(=O)(=O)N2CCOCC2)cc1C(=O)NCCCn1ccnc1	0	-90*	-11	-2
Nc1nc(SCC(=O)c2c(N)n(Cc3ccccc3)c(=O)[nH]c2=O)n[nH]1	1	-105*	-17	2
CCOC(=O)C1(CCOc2ccccc2)CCN(Cc2cccc(OCCO)c2)CC1	0	-8	?	18
O=C(CCCN1C(=O)/C(=C/c2ccccc2)SC1=S)Nc1ccccc1O	8	-3	1	-8
